Only some compounds are listed: those with a hit (about 6.8% of all), similar ones and a draw of the others.
Spn PMK inh = S. pneumoniae PMK inhibition. inhibition, % at 10 µM. 65,000 compounds, 0.49% hits. purified PMK, PK/LDH-coupled NADH absorbance 340 nm;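 active = top-ranked compounds by inhibition in the single 10 µM screen, taking a fixed number of the strongest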;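 also: 0% = full reaction with DMSO carrier and 100% = background rate without enzyme reaction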
Spn DPM-DC inh = blocks S. pneumoniae diphosphomevalonate decarboxylase. purified DPM-DC, PK/LDH coupled NADH fluorescence. calls only at 10 µM. 65,000 compounds, 0.49% hits;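 active = the 320 compounds with the highest percent inhibition in the single-dose primary screen, excluding strongly autofluorescent ones, cut at about 32% in these data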;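 also: kinetic rate of NADH fluorescence loss reporting ADP formed by the decarboxylase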
MK inhibit = inhibitors of Streptococcus pneumoniae mevalonate kinase | purified MK, PK/LDH-coupled NADH absorbance 340 nm | 65,000 compounds, 0.48% hits | inhibition, % at 10 µM;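 active = ranked among the strongest by inhibition in the single 10 µM screen, a fixed top-ranked set picked for dose follow-up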
NADH enzymes = inhibitors of enzymes used to reach an NAD/NADH endpoint. coupled PK/LDH NADH assays, four targets. IC50, µM (highest dose often 10 µM), inactives show top-dose inhibition. 65,000 compounds, 0.02% hits;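 active = single-dose screening hits from any of four coupled enzyme assays that gave an IC50 when retested across doses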;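 also: the DPM-DC format reads NADH fluorescence rather than 340 nm absorbance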
Autofluor 339 = intrinsic fluorescence of library compounds, ex339/em460 – biochemical, MLSMR library, data from DPM-DC assay, artefact control, profiling panel. 65,000 compounds, 5.5% hits. fluorescence fold increase at 10 µM. compound autofluorescence, ex339/em460 nm, NADH buffer; hits give high values; 1 = no-compound wells, NADH background;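 active = at 10 µM, mean starting fluorescence two-fold or more over control wells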;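 also: signal is the first read of a kinetic run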
Abs 340nm = compounds absorbing at 340 nm. 65,000 tested, under 10 active. compound absorbance at 340 nm, fold over control. AID 708. fold change at 10 µM;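 active = at 10 µM dose, initial 340 nm absorbance at least 2 fold that of control wells; inactive = change under 2 fold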;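 also: initial absorbance extrapolated from kinetic A340 decline of NADH oxidation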
* marks the source's active call; other numbers are inactive results; i = inactive; nt = no result shown; + = active, no number.

SMILES	Spn PMK inh	Spn DPM-DC inh	MK inhibit	NADH enzymes	Autofluor 339	Abs 340nm
COc1ccccc1-c1noc(CCC(=O)Nc2cc(C(F)(F)F)ccc2Cl)n1	9	i	8	6%	1.2	1
N#Cc1cn(-c2ccccc2)nc1-c1cc2ccccc2oc1=O	0	nt	6	3%	2.4*	1.1
COc1ccc2[nH]c(=O)c(CN(C(=O)COc3ccccc3)C(C)C)cc2c1	0	i	1	4%	2.6*	1.1
COc1ccccc1C(c1nnnn1C(C)(C)C)N1CCN(Cc2ccncc2)CC1 (configuration not stated)	27*	i	0	16%	0.79	1
O/N=C1/CCCSc2ccccc21	8	i	4	4%	1.1	1
Cc1ccc2oc(-c3ccc(NC(=O)c4ccc5c(c4)OCO5)cc3)nc2c1	4	nt	0	2%	3.7*	1.1
CCOc1ccc(S(=O)(=O)NCC2CCCO2)c2cccnc12 (configuration not stated)	0	i	6	4%	2.2*	1
COc1ccccc1Oc1c(C)oc2cc(OC(=O)c3ccco3)ccc2c1=O	8	i	8	12%	2.6*	1
CCn1nnc(NC(=O)c2ccc(-c3ccc(Cl)cc3)o2)n1	11	i	5	3%	2.1*	1
O=C1c2ccccc2S(=O)(=O)N1CCOc1ccc(F)cc1	9	i	0	3%	1	1
c1csc(C2C3=C(Nc4ncnn42)c2ccccc2OC3)c1 (configuration not stated)	3	i	7	6%	2.3*	1.1
Cc1cc2oc(=O)cc(C)c2c(=O)o1	9	i	0	10%	1.2	1
CC1=C(C(=O)N2CCOCC2)C(c2ccsc2)C2=C(CCCC2=O)N1 (configuration not stated)	4	nt	10	2%	2.9*	1.1
CCOC(=O)N1CCC(NC(=O)c2ccc3c(c2)sc2nc(-c4ccc(OC)cc4)cn23)CC1	9	i	11	7%	3.5*	1
Cc1ccc2cc3c(nc2c1)N(Cc1ccco1)CC3	5	nt	1	3%	3.8*	1.1
CCn1c(=N)c(C(=O)OC)cc2c(=O)n3ccccc3nc21	17	nt	6	12%	3.7*	1
Cc1nn(-c2ccccc2)c2nc(N)c(C#N)c(-c3ccc(F)cc3)c12	6	nt	11	9%	3.8*	1
c1ccc(-c2nc3nonc3nc2-c2ccccc2)cc1	9	i	6	5%	1.1	1.1
CCCc1cc(=O)[nH]c(SCC(=O)NC2CCCCC2)n1	5	i	5	4%	1	1
Cc1c(O)c(CN2CCCC(C)C2)cc2c3c(c(=O)oc12)CCC3 (configuration not stated)	3	nt	6	4%	2.5*	1
CCc1nc(NCC(C)C)c(C#N)c2c1COC(C)(C)C2	7	nt	0	4%	2.1*	1
CCCCCNC(=O)c1c(N)n(/N=C/c2ccco2)c2nc3ccccc3nc12	8	i	5	4%	1.5	1
Cn1c(C(=O)NCc2ccccn2)cc2c(=O)n3ccccc3nc21	9	nt	3	6%	4.9*	1.1
C=C(C)c1nc(N)nc(N)n1	0	i	6	2%	0.99	1
CC(=O)Nc1c(O)n(C)c2ccccc12	+	i	11	8%	0.99	0.98
SMILES	Spn PMK inh	Spn DPM-DC inh	MK inhibit	NADH enzymes	Autofluor 339	Abs 340nm
CCNC(=O)c1cc2c(=O)n3cccc(C)c3nc2n(CCc2ccccc2)c1=N	0	nt	9	5%	2.3*	1.1
CCN1CCN(C(=O)c2cc3c(=O)n4ccccc4nc3n2Cc2ccccc2)CC1	3	nt	1	2%	3.9*	1.1
COc1ccc(Oc2coc3cc(OC(=O)N4CCOCC4)ccc3c2=O)cc1	5	i	5	3%	1.1	1.1
Cc1cccc(C)c1NC(=O)CSc1nnc(Cn2nnc(-c3ccccc3)n2)n1-c1ccccc1	3	i	5	3%	1	0.98
Cc1cc(NC(=O)C2CCN(S(=O)(=O)c3cnc[nH]3)CC2)ccc1Br	16	i	8	8%	1.1	0.98
Cc1cc2oc(C(=O)NC3CCS(=O)(=O)C3)c(C)c2cc1C (configuration not stated)	1	i	5	3%	1.1	1
COc1ccc(N2CCN(c3oc(-c4ccco4)nc3C#N)CC2)cc1	13	i	16	10%	1.1	1

Compound activity deposited in PubChem BioAssay by SRMLSC.
